Test results: PubChem BioAssay AID1259415 (National Center for Advancing Translational Sciences (NCATS), 2018)
Screen size: about 410,000 compounds; about 18,000 (4.4%) were called active. Another 7% or so got no clear call; they are omitted. Many of the other results were omitted from the sample, so actives are more common in it than they were. A number with no mark means an inactive call. Cut-off read from the data, not from the text of the source: active = activity change below about -60%; inconclusive = no clear call, values can overlap the other calls; inactive = above about -39%.

Experiment: qHTS Assay for inhibitors of the human cytomegalovirus (HCMV)
Details: HFF cells, HCMV-luciferase reporter, 72 h; at 57.5 µM; stronger effect = lower value
Procedure, shortened: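 Compounds were evaluated in HFFs infected with an HCMV luciferase reporter virus (MOI 1 PFU/cell). Luciferase in lysates collected 72 h post infection served as the replication measure.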
% is set by controls: 0 for no effect and ±100 for the full control effect.

| Compound | activity change, negative = inhibition |
| --- | --- |
| CCN(CC)C(=O)CSC1c2ccccc2C(=O)N1c1ccccc1 (stereo unspecified) | -6.4% |
| Cc1cccc(N(C)C(=O)CS(=O)(=O)c2cccc3nsnc23)c1 | -14.6% |
| O=C(CNC(=O)c1n[nH]c2ccccc12)Nc1cc(Cl)ccc1Cl | 12.1% |
| Cc1cc(Cl)ccc1C(=O)C1CCCN(C(=O)c2nonc2C)C1 (stereo unspecified) | -27.9% |
| Cc1ccc(N(Cc2ccccc2O)C(=O)c2ccccc2F)cc1 | -8.68% |
| O=C(OC1CCCCC1=O)c1cccc(S(=O)(=O)NCc2ccccc2)c1 (stereo unspecified) | -28.2% |
| CC(=CCOc1ccc2ccc(=O)oc2c1)C1=CC(=O)C(C)(C)O1 | -76.5% (active) |
| CCOc1ccc(-c2cc(C(=O)N/N=C/c3ccc(O)cc3)c3ccccc3n2)cc1 | -83% (active) |
| C=Cn1cc[n+](CC(=O)c2ccc(OC)c(OC)c2)c1 | -10.4% |
| O=S(=O)(c1ccc(Br)c2ccccc12)N1CCOCC1 | -15% |
| COc1ccc(CN2C(=O)CN=C2Nc2ccc(C)cc2C)cc1 | 1.11% |
| Cc1ccc([C@H]2C[C@H](O)[C@@H](n3cc(COC(=O)c4ccccc4)nn3)CN2CC2CCCCC2)cc1 | -100% (active) |
| Cc1n[nH]c(=O)c2c(NC(=O)CSc3ccccc3F)oc(C)c12 | -30.8% |
| CCOC(=O)c1ccn(S(=O)(=O)c2ccc(C)cc2)c1-c1ccccc1 | -18.7% |
| COc1ccccc1OCCCn1c(-c2ccc(Cl)cc2)nc2ccccc2c1=O | 39.4% |
| CCn1c(/C=C/c2ccc([N+](=O)[O-])o2)nc2ccccc2c1=O | -99.1% (active) |
| COc1ccc(-c2onc(C)c2C)cc1S(=O)(=O)NCC1CCN(Cc2cccc(F)c2)CC1 | 0% |
| Cc1ccc(OCC(O)CN2CCN(CC(O)COc3ccc(C)cc3Cl)CC2)c(Cl)c1 (stereo unspecified) | -4.14% |
| COc1cc2c(cc1OC)C(c1cccc([N+](=O)[O-])c1)=NCC2 | 54.4% |
| O=C(CC1C(=O)NCCN1Cc1ccc(-c2ccccc2)cc1)NCc1ccncc1 (stereo unspecified) | 11.9% |
| CC(=NNC(N)=O)c1ccc(Cl)c(-n2cccc2)c1 | 25.6% |

| Compound | activity change, negative = inhibition |
| --- | --- |
| Cn1c(=O)c2c(nc(N3CCCCCC3)n2CC(O)COc2ccc(Cl)cc2)n(C)c1=O (stereo unspecified) | 16.7% |
| O=C(c1cncc(Br)c1)N1CCN(c2ccc([N+](=O)[O-])cc2)CC1 | 25.9% |
| O=C(C(=O)N1CCN(c2ccccc2)CC1)c1ccc2c(c1)OCO2 | -64.4% (active) |
| Cc1ccc(C(=O)NNC(=O)OC(C)(C)C)c(Cl)c1 | -10.9% |
| COc1cc(NC(=O)CSc2nc3nc(C)c(Cc4ccc(C)cc4)c(C)n3n2)cc(OC)c1OC | 0% |
| COc1cc2nc(SCc3ccc(F)cc3)n3nc(CCn4c(C)nc5ccccc54)nc3c2cc1OC | -1.21% |
| Fc1ccccc1CCNc1nnnn1-c1ccccc1 | -28.9% |
| COc1ccc2c(CNCCc3ccccc3C)c(C(=O)O)n(Cc3ccccc3C)c2c1 | -9.03% |
| CC(C)(C)c1ccc(S(=O)(=O)Nc2ccc(O)c(Sc3nc4ccccc4s3)c2)cc1 | -13.2% |
| COc1ccc(-n2ccn(CC(=O)Nc3ccc(C)c(C)c3)c(=O)c2=O)cc1OC | -20.8% |
| O=C(Nc1cccc(C(F)(F)F)c1)c1ccc(N2CCNCC2)c([N+](=O)[O-])c1 | -65.3% (active) |
| O=C(CSc1nc2ccccc2o1)N1CCN(c2ccc(Cl)cc2)CC1 | -0.478% |
| O=C(c1ccco1)N1CCN(C(=O)C2CCCN(S(=O)(=O)c3cccc4nsnc34)C2)CC1 (stereo unspecified) | -12.2% |
| CCOc1cc(C2c3c(-c4ccc(Br)cc4)n[nH]c3C(=O)N2c2ccc(Cl)cc2)ccc1O (stereo unspecified) | -106% (active) |
| CC1(C(=O)Nc2cccnc2)Cc2c(-c3ccccc3)ccnc2O1 (stereo unspecified) | -18.2% |
| COc1ccccc1NC(=O)c1sc2nc(C)c(C(=O)Nc3ccc(Cl)cc3)c(-c3ccc(Br)cc3)c2c1N | -104% (active) |
| Cc1ccc(-c2noc(CCC(=O)Nc3ccccc3N3CCN(C)CC3)n2)cc1 | -68.8% (active) |
| Oc1c(CN2CCN(c3ccc(F)cc3)CC2)cc(Cl)c2cccnc12 | -102% (active) |
| Cc1csc2nc(COC(=O)c3ccc(NC(=O)COc4ccccc4F)cc3)cc(=O)n12 | 14.4% |
| COc1ccc(OC)c(NC(=O)CSc2nc3ccccc3nc2N2CCCCC2)c1 | 19.8% |
